Laboratory results: PubChem BioAssay (NCATS)
Inconclusive results are not listed. Activity calls are given as the source filed them. Calls come from the whole dose curve; as a rule, active = well fitted cell-killing curve with a large enough effect; inconclusive = small, poorly fitted or top-dose-only effect, or effect the other way; inactive = no such curve, though single readings can be large or run the other way.
Potency is the fitted concentration of half-maximal effect.

Test: Quantitative High-Throughput drug screen in 47 multiple myeloma cell lines against the NCATS MIPE library collection: OPM1_PLB cell viability assay (AID 1918989); note: nearly all actives have a fitted effect of over 40% in size
Conditions: CellTiter-Glo, 48 h; series mostly up to 45.8 µM
Excerpt: PI: Beverly A. Mock Ph.D.
Laboratory of Cancer Biology and Genetics,
Center for Cancer Research, National Cancer Institute,
National Institute of Health, Bethesda, Maryland
Drug resistance and disease progression are common in multiple myeloma (MM) patients, underscoring the need for new therapeutic combinations. […] We hypothesized that effective combinations would reduce MYC expression and enhance p16 activity. […] These preclinical data identify potentially useful drug combinations for evaluation in drug-resistant MM and reveal potential mechanisms of combined drug sensitivity.
Described herein is the primary MIPE qHTS used to cherrypick compounds. Validated compounds were then further tested for potential synergistic activiy.
[1] Peat TJ, Gaikwad SM, Dubois W, Gyabaah-Kessie N, Zhang S, Gorjifard S, Phyo Z, Andres M, Hughitt VK, Simpson RM, Miller MA, Girvin AT, Taylor A, Williams D, D'Antonio N, Zhang Y, Rajagopalan A, Flietner E, Wilson K, Zhang X, Shinn P, Klumpp-Thomas C, McKnight C, Itkin Z, Chen L, Kazandijian D, Zhang J, Michalowski AM, Simmons JK, Keats J, Thomas CJ, Mock BA. Drug combinations identified by high-throughput screening promote cell cycle transition and upregulate Smad pathways in myeloma. Cancer Lett. 2023 Aug 1;568:216284. doi: 10.1016/j.canlet.2023.216284. Epub 2023 Jun 24. PMID: 37356470; PMCID: PMC10408729.
SEQUENCE No. (e.g., 1, 2, 3, etc.); […] (e.g., Cells, Incubation, Reagent, etc.); VALUE and DESCRIPTION.
1; Cells; 5 uL; white, solid bottom 1536-well Greiner assay plate.
2; Compounds; 23 nL; Kalypsis pin tool (Wako USA) equipped with a 1536-well pin head to transfer to the assay plates.
3; Incubation; 48 hours; 37C incubation.
4; Reagent;5uL; CellTiter Glo (Promega).
5; Detector; 425V; Luminescence; Viewlux PerkinElmer.
NOTES (numbers refer to Sequence numbers above)
1. The cell-based screening methods employed in this study were like those previously published. Briefly, the corresponding myeloma cell lines were screened in 1,536-well plates with 500 cells, 5-uL per well for inhibition of cell viability (assessed by measuring ATP levels with CellTiterGlo).
2. NCATS MIPE 4.0 library of approved and investigational drugs were added using the Kalypsis pin tool. Wells treated with DMSO only for 100% viability and media only for 0% viability were used as controls.
3. The assay plates were covered and incubated for 48 hours in a 37C, 5% CO2 incubator with controlled humidity.
4. After 48 hours, CellTilter-GloTM luminescent substrate mix (Promega) reagent was added to the assay plate and plates we incubated for 5 min at room temperature.
5. Signal was measured as median relative luminescence units on a ViewLux (PerkinElmer) multiplate reader.
[1] Heske CM, Davis MI, Baumgart JT, Wilson K, Gormally MV, Chen L, Zhang X, Ceribelli M, Duveau DY, Guha R, Ferrer M, Arnaldez FI, Ji J, Tran HL, Zhang Y, Mendoza A, Helman LJ, Thomas CJ. Matrix Screen Identifies Synergistic Combination of PARP Inhibitors and Nicotinamide Phosphoribosyltransferase (NAMPT) Inhibitors in Ewing Sarcoma. Clin Cancer Res. 2017 Dec 1;23(23):7301-7311. doi: 10.1158/1078-0432.CCR-17-1121. Epub 2017 Sep 12. PMID: 28899971; PMCID: PMC6636827.
For Nc1nc(N)c2nc(-c3cccc(O)c3)c(-c3cccc(O)c3)nc2n1, the Potency was 9.35 µM (active).
With Cc1cncc2cccc(S(=O)(=O)N3CCCN(C(=O)CN)C[C@@H]3C)c12 the Potency was “inactive”.
For CC(C)(C)c1nc2c3cc[nH]c(=O)c3c3cc(F)ccc3c2[nH]1, the Potency was 0.743 µM (active).
For O=c1[nH]c(=O)n([C@H]2C[C@@H](O)[C@@H](CO)O2)cc1F, the Potency was 0.0296 µM (active).
For O=c1ccn([C@@H]2O[C@H](CO)[C@H](O)[C@@H]2F)c(=O)[nH]1, the Potency was “inactive”.
With COc1ccc(S(=O)(=O)Nc2cccnc2Nc2ccc(O)cc2)cc1 the Potency was 0.235 µM (active).
For C=C1C(=O)O[C@H]2[C@@H]1CCC(C)=CCC[C@@]1(C)O[C@@H]21, the Potency was 4.69 µM (active).
For Cc1cc(-c2nnc3n2CCCCC3)c(C)n1-c1ccccc1, the Potency was “inactive”.
With CCc1c(O)cc(O)c(C(=O)c2ccc(OCCN3CCOCC3)c(OC)c2)c1CC(=O)N(CCOC)CCOC the Potency was 0.662 µM (active).
For COc1cc(C=CC(=O)CC(=O)C=Cc2ccc(O)c(OC)c2)ccc1O, the Potency was 3.82 µM (active).
With CN(C)c1ccc2cc(C(=O)N[C@@H](CCCN=C(N)CCl)C(=O)NCc3ccccc3)ccc2c1 the Potency was 7.43 µM (active).
With COC1=C(OC)C(=O)C(CC=C(C)CCC=C(C)CCC=C(C)CCC=C(C)CCC=C(C)CCC=C(C)CCC=C(C)CCC=C(C)CCC=C(C)CCC=C(C)C)=C(C)C1=O the Potency was “inactive”.
With CC1(C)[C@H](O[C@H]2O[C@H](C(=O)O)[C@@H](O)[C@H](O)[C@H]2O[C@@H]2O[C@H](C(=O)O)[C@@H](O)[C@H](O)[C@H]2O)CC[C@@]2(C)[C@H]1CC[C@]1(C)[C@H]2C(=O)C=C2[C@H]3C[C@@](C)(C(=O)O)CC[C@]3(C)CC[C@]21C the Potency was “inactive”.
For N#CNC(=NCCCCCCOc1ccc(Cl)cc1)Nc1ccncc1, the Potency was 0.003 µM (active).
In the case of CC(C)c1cnn2c(NCc3ccccc3)cc(NCCCCCCN)nc12, the Potency is reported as 18.7 µM (active).
In the case of COc1cc(CCc2cc(NC(=O)c3ccc(N4C[C@@H](C)N[C@@H](C)C4)cc3)n[nH]2)cc(OC)c1, the Potency is reported as 14.8 µM (active).
With COc1cc(C(C)C)c(Oc2cnc(NC(CO)CO)nc2N)cc1I the Potency was 1.66 µM (active).
In the case of CCOC(=O)N1CCN([N+]([O-])=NOc2ccc([N+](=O)[O-])cc2C#N)CC1, the Potency is reported as 0.418 µM (active).
In the case of COc1cc(OC)cc(-c2ccc3ncc4ccc(=O)n(-c5ccc(N6CCNCC6)c(C(F)(F)F)c5)c4c3c2)c1, the Potency is reported as 4.69 µM (active).
For CCc1ccc(C(=O)Nc2cc(CN3CCN(C)CC3)cc(C(F)(F)F)c2)cc1C#Cc1cnc2ccnn2c1, the Potency was 7.43 µM (active).
In the case of Nc1nc(=O)n([C@H]2CSC(CO)O2)cc1F (stereo not given in full), the Potency is reported as “inactive”.
In the case of CC(=O)SCC(Cc1ccccc1)C(=O)NCC(=O)OCc1ccccc1 (stereo not given), the Potency is reported as 5.26 µM (active).
With CC(=O)[C@]1(O)Cc2c(O)c3c(c(O)c2[C@@H](O[C@H]2C[C@H](N)[C@@H](O)[C@H](C)O2)C1)C(=O)c1ccccc1C3=O the Potency was 0.418 µM (active).
In the case of COc1ccc(C[C@@H](C)[C@@H](C)Cc2ccc(OC)c(OC)c2)cc1OC, the Potency is reported as 0.264 µM (active).
In the case of C[C@H]1COc2c(N3CCN(C)CC3)c(F)cc3c(=O)c(C(=O)O)cn1c23, the Potency is reported as “inactive”.
For C[C@@]12C(=O)OC(=O)[C@@]1(C)C1CCC2O1, the Potency was 0.372 µM (active).
With CC1=C(C(=O)Nc2cc3cn[nH]c3cc2F)C(c2ccc(Cl)cc2F)N=C(c2ccnc(Cl)c2)N1 (stereo not given) the Potency was 18.7 µM (active).
In the case of O=C(Nc1nnc(-c2ccco2)o1)c1cc(-c2ccccc2)nc2ccccc12, the Potency is reported as 20.9 µM (active).
In the case of C[C@@H](NCc1cc2ccccc2[nH]1)c1cccc2ccccc12, the Potency is reported as “inactive”.
In the case of COC(=O)C=CC(=O)OC, the Potency is reported as 20.9 µM (active).
With CC(C)c1cc(C(C)C)c(CC(=O)NS(=O)(=O)Oc2c(C(C)C)cccc2C(C)C)c(C(C)C)c1 the Potency was 9.35 µM (active).
For C=C[C@@H]1CN2CCC1C[C@H]2[C@H](O)c1ccnc2ccc(OC)cc12 (stereo not given in full), the Potency was “inactive”.
With Cn1cc(C2=C(c3c4n(c5ccccc35)CCC(CN)C4)C(=O)NC2=O)c2ccccc21 (stereo not given) the Potency was 7.43 µM (active).
In the case of CC(C)OC(=O)[C@H](C)N[P@](=O)(OC[C@H]1O[C@@H](n2ccc(=O)[nH]c2=O)[C@](C)(F)[C@H]1O)Oc1ccccc1, the Potency is reported as “inactive”.
For CC(=O)NCC(=O)N1[C@H]2CC[C@H]1c1cc(Nc3ncc(C(F)(F)F)c(NC4CCC4)n3)ccc12, the Potency was 0.59 µM (active).
With C#CCC(Cc1cnc2nc(N)nc(N)c2n1)c1ccc(C(=O)N[C@@H](CCC(=O)O)C(=O)O)cc1 (stereo not given in full) the Potency was 0.166 µM (active).
For CC(=O)O[C@@]12CO[C@H]1C[C@H](O)[C@@]1(C)C(=O)[C@H](O)C3=C(C)[C@@H](OC(=O)C(O)[C@@H](NC(=O)OC(C)(C)C)c4ccccc4)C[C@@](O)([C@@H](OC(=O)c4ccccc4)[C@@H]21)C3(C)C (stereo not given in full), the Potency was “inactive”.
For CCCCOc1ccc(C(=O)Nc2ccc(F)cc2F)cc1, the Potency was “inactive”.
With CCN(CC)Cc1ccc2cc(COC(=O)Nc3ccc(C(=O)NO)cc3)ccc2c1 the Potency was 0.264 µM (active).
For C=CC[C@@H]1C=C(C)C[C@H](C)C[C@H](OC)[C@H]2O[C@@](O)(C(=O)C(=O)N3CCCC[C@H]3C(=O)O[C@H](C(C)=C[C@@H]3CC[C@H](O)[C@H](OC)C3)[C@@H](C)[C@@H](O)CC1=O)[C@@H](C)C[C@@H]2OC, the Potency was 2.64 µM (active).
